From PubChem BioAssay
HDAC3 inhib: HDAC3 deacetylase inhibitors, primary screen, biochemical, fluorescence, cell-free homogeneous. Histone deacetylase 3 (Homo sapiens), O15379. recombinant HDAC3, fluorogenic peptide/trypsin coupled. inhibition, % at 8.3 µM. 0.15% of 320,000 active; in the data active means inhibition above about 26%, passing the limit was not always enough; inconclusive means no clear call, values can overlap the other calls
Rtt109 Vps75: inhibitors of C. albicans Rtt109/Vps75 HAT, primary screen, biochemical, ThioGlo CoA-SH fluorescence, plate reader. 0.16% of 330,000 active. Histone acetyltransferase RTT109 (Candida albicans (strain SC5314 / ATCC MYA-2876)), …. inhibition, % at 34.9 µM. purified Rtt109/Vps75, 4 h;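 active means inhibition of at least 50% in every replicate; inconclusive means best replicate reaches 50% inhibition but some replicates fall short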
PKA-R2B act: activators of PKA-R2B holoenzyme, primary screen, biochemical, fluorescence polarization, Cy5-IP20, human; 0.079% of 340,000 active; PKA-R2B holoenzyme dissociation; R2B truncated from residue 108, S112A mutant; 0% DMSO only, 100% 113 µM cGMP; activation, % at 11.4 µM; AID 504700, 2011;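 active means activation above a cutoff set at the mean over all compounds plus 3 SD, cut at about 18% in these data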;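 further: higher means more holoenzyme dissociation and a rise in polarization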
Target sequence (P31323 whole entry, looked up, other chains not shown, the tested form may be a part): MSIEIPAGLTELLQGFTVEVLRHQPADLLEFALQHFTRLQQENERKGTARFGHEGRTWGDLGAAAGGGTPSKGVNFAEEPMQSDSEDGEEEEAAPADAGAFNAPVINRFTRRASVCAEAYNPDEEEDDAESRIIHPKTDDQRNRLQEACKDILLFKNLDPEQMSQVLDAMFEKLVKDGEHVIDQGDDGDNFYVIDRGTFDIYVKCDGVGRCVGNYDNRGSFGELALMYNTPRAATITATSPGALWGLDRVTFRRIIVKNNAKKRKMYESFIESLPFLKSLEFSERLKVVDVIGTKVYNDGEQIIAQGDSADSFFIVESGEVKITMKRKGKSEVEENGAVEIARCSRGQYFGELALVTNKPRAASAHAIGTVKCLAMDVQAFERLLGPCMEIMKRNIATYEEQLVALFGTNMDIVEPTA
PKA-R1A activ: activators of PKA-R1A holoenzyme, primary screen, biochemical, fluorescence polarization, Cy5-IP20, bovine R1A, mouse PKAc | cAMP-dependent protein kinase type I-alpha regulatory subunit (Bos taurus) + … | PKA-R1A dissociation; scaled: DMSO 0%, 113 µM cGMP 100% | activation, % at 11.4 µM | 0.083% of 340,000 active | AID 504707, 2011;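 active means percent activation above the mean of all tested compounds plus 3 SD, cut at about 19% in these data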;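 further: higher means more PKAc released from R1A so a rise in polarization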
Starred values were filed as active, the others as inactive; ? = inconclusive; nt = no result shown. The list is not random: actives were taken first. Their share in the collection is about 0.43%.

SMILES	HDAC3 inhib	Rtt109 Vps75	PKA-R2B act	PKA-R1A activ
CC(=O)c1sccc1NC(=O)CC(C)(C)CC(=O)O	9	nt	nt	nt
O=C(CSC1=NCCN1)Nc1cccc([N+](=O)[O-])c1	2	113*	1	-7
Cc1onc(-c2ccccc2)c1C(=O)Nc1cccc(C#N)c1	-1	10	-14	-1
O=C(/C=C/Nc1nccs1)C(F)(F)Cl	54*	nt	4	-2
COc1ccc(CNC(=O)COC(=O)[C@@H]2CCCN2C(=O)c2cccs2)cc1	1	1	-2	1
CCCCN=Cc1c(C)[nH]n(-c2ccccc2)c1=S	1	-5	9	8
COc1ccc(S(=O)(=O)Nc2noc3ccccc23)cc1	2	-4	-9	3
CC(C)(C)c1cc(CN2CCCC(O)C2)c(O)c(C(C)(C)C)c1 (stereo not drawn)	36*	10	-1	-22
CCC1CCc2c(c3ccccc3[nH]c2=O)O1 (stereo not drawn)	-6	-2	10	9
O=c1c2ccccc2sn1-c1ccc(F)cc1	3	?	-8	-14
CCN1C=CC(=C2C(=O)c3ccccc3C2=O)C=C1	-6	80*	0	3
CCOc1ccc(C2NC(=O)C(C#N)=C(S)N2c2ccc(OC)cc2)cc1OC (stereo not drawn)	3	144*	-2	-5
CSc1nc(-c2ccccc2)nn1C(=O)c1ccccc1	?	-2	2	7
CC(C)C(=O)Nc1ccc(-c2nc3ccccc3c(=O)o2)cc1	56*	0	-21	-16
O=S(Cc1ccccc1)CC(O)(c1ccccc1)c1ccccc1 (stereo not drawn)	2	-12	-7	-14
COc1cccc(C(=O)Nc2ccc3c(c2)C(=O)c2ccccc2C3=O)c1	-1	50*	-9	-2
C#CCOCCOCCOCCNc1nc(N2CCN(C(=O)C([C@@H](C)O)n3cc([C@@H](N)CCCCN)nn3)CC2)nc(N2CCN(C(=O)C([C@@H](C)O)n3cc([C@@H](N)CCCCN)nn3)CC2)n1 (stereo partly drawn)	-1	73*	-3	2
CC(C)(C)C1CCc2c(sc(NC(=O)CSc3nnc(-c4ccccc4)o3)c2C#N)C1 (stereo not drawn)	4	56*	3	3
O=C(Oc1csc(=S)n1C(=O)c1ccccc1)c1ccccc1	37*	8	-3	1
Cc1nn(C2CCS(=O)(=O)C2)c2nc(C3CC3)cc(C(=O)Nc3ccc(C(N)=O)cc3)c12 (stereo not drawn)	nt	50*	9	7
CCOc1ccc(S(=O)(=O)Nc2nc3ccccc3nc2Nc2ccc(N3CCOCC3)cc2)cc1	7	4	-1	-9
O=C(O)CSCC(=O)NC1CCCc2ccccc21 (stereo not drawn)	-1	-1	-4	4
COc1ccc(C(=O)NNC(=O)CN2CCC(n3nnc4cc(F)ccc43)CC2)cc1	2	9	-6	-14
O=C(CSCc1ccco1)c1cccs1	92*	-6	-8	-11
Cc1cccc(-n2c(O)c(/C=N/NC(=O)c3ccccc3Cl)c3ccccc3c2=O)n1	?	64*	-3	-4
SMILES	HDAC3 inhib	Rtt109 Vps75	PKA-R2B act	PKA-R1A activ
CCC(=O)Nc1cc(C)c(OC)c(C)c1	-1	52*	-3	0
CS(=O)(=O)c1ccc(N)c(SSc2cc(S(C)(=O)=O)ccc2N)c1	11	182*	11	-6
CC1=C(C(=O)N(C(C)C)C(C)C)CC(CC(=O)NCc2cccs2)C(=O)N1Cc1ccccc1 (stereo not drawn)	nt	nt	-8	3
COc1ccc(/C=N/N=C/c2ccc(OC)c(OC)c2)cc1OC	8	-10	1	-3
O=C(c1ccccc1)n1nc(-c2ccccc2)nc1NCc1ccco1	38*	4	1	-1
CC[C@]1(c2ccccc2)C(=O)N(C(=O)OC)N1C(=O)OC	44*	-1	-5	-15
O=C(Oc1ccc(N2C(=O)CCC2=O)cc1)c1ccco1	8	-12	-5	6
CC(C)NC(=O)c1cccc(NC(=O)CC2SC(N3CCCCC3)=NC2=O)c1 (stereo not drawn)	nt	-2	2	1
COc1ccc(C(=O)O/N=C(/c2ccccc2)c2ccncc2)cc1	44*	4	6	1
NC(=O)Cn1nc([N+](=O)[O-])nc1Oc1ccccc1F	1	-2	3	4
Cc1cccc(C(=O)Oc2csc(=S)n2C(=O)c2cccc(C)c2)c1	22	4	10	-8
COc1ccc(/C=N/NC(=O)COc2ccc(Cl)cc2Cl)cc1Cn1nc(C)cc1C	-12	54*	12	-5
CN(C)S(=O)(=O)c1cccc(NC(=O)C2Cc3ccccc3CN2C(=O)c2ccco2)c1 (stereo not drawn)	-5	17	-21	8
CCN(CC)c1nc(Nc2ccc(Cl)cc2)nc(OCC#N)n1	32*	-2	-3	-2
COc1cccc(S(=O)(=O)N(C)C[C@H]2OCc3cnnn3CCCC(=O)N([C@H](C)CO)C[C@H]2C)c1	nt	nt	1	0
O=C(COC(=O)/C=C/c1cccc(Br)c1)Nc1ccc(Cl)cn1	nt	nt	-5	-4
COC(=O)CS(=O)(=O)c1nnc([C@H](Cc2ccccc2)NC(=O)OC(C)(C)C)o1	55*	2	8	2
Cc1nnc(Sc2cc(NCCO)c([N+](=O)[O-])c3nonc23)s1	nt	-20	-14	-1
CCOc1ccc(N(CC(=O)Nc2ccc(C)c(C)c2)S(C)(=O)=O)cc1	-2	3	-5	-3
COc1cc(NC(=O)CCNC(=O)Cn2cnc3ccccc3c2=O)cc(OC)c1OC	0	3	-7	-7
CCCCC1C(=O)N(c2ccccc2)N(c2ccc(O)cc2)C1=O (stereo not drawn)	-2	28	0	0
Cc1cc(N)c2cc(NC(=O)/C=C/c3ccccc3Cl)ccc2n1	-7	90*	9	-14
CC(C)[C@H](NC(=O)[C@H](CCCN=C(N)N)NC(=O)NC(Cc1ccccc1)C(=O)O)C(=O)NC(C=O)CCCN=C(N)N (stereo partly drawn)	84*	-1	-5	-19
CCN1/C(=C/C=C/C=C/c2sc3ccccc3[n+]2CC)Sc2ccccc21	36*	nt	nt	nt
O=C1C2C3CC(C(Br)C3Br)C2C(=O)N1c1nccs1 (stereo not drawn)	-6	nt	nt	nt
COc1ccc(NC(=O)Nc2nnc(-c3cccs3)s2)cc1	2	62*	-5	-1
O=C(CNc1cccc(S(=O)(=O)N2CCCC2)c1)Nc1ccc(F)cc1F	-3	0	5	-6
